Test results taken from PubChem BioAssay.
“And” between values parts separate entries of the source, which are not always exact repeats. Equal entries are not always repeated. More than one record can exist for a structure, and the calls need not agree. The source made the active and inactive calls.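 How the source made its calls, unless noted: active means z-score of at least 1.8 in each of two replicates, scored against plate mean and spread of sample wells; inactive means the rest.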

Columns and labels:
[1] = galactose survival enhancers in mitochondrial complex I cybrids – cell-based, galactose medium, ATP luminescence, primary screen (AID 1645843); conditions: complex I mutant cybrid cells, 72 h, stronger effect = higher value;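 further: positive z means more ATP and so rescue of galactose-driven cybrid death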
[2] = target: Mitogen-activated protein kinase 7 (Homo sapiens) (UniProt Q13164); experiment: Gal4-ERK5 driven luciferase induction – cell-based, HTS, primary screen (AID 1508626;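 active means luciferase signal above three times the same-plate solvent-only control wells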;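 further: luciferase driven by Gal4-ERK5 fusion binding five Gal4 sites before minimal TATA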); conditions: HeLa Gal4-ERK5 transactivation, 18 h, at 5 µM, stronger effect = higher value
Sequence of Mitogen-activated protein kinase 7 (Homo sapiens) (Q13164 whole entry, looked up, the tested form may be a part): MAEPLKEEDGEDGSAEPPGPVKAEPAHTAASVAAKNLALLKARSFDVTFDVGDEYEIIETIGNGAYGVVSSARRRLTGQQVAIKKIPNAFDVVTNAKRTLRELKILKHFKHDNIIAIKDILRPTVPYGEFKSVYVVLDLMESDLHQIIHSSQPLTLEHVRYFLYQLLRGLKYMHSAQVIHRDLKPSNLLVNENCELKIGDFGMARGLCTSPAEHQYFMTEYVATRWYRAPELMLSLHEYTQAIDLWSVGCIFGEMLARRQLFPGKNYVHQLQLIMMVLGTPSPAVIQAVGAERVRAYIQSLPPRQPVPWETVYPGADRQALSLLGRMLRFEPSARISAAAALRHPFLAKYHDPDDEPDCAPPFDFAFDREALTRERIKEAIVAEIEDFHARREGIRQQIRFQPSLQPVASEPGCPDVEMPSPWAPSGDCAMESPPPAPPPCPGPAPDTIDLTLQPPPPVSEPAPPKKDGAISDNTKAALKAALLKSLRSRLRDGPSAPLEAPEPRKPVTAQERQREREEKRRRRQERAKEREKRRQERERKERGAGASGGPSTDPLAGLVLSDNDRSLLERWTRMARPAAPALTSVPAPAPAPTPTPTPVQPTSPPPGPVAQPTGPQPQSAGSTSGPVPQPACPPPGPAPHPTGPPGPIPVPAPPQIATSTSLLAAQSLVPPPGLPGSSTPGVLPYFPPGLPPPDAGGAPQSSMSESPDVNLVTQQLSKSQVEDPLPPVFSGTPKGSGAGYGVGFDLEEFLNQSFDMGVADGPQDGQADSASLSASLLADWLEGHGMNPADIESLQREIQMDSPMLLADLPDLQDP

[3] = growth inhibition, single agent or in combination, cell-based, chromothripsis tumors, cisplatin or BGB combos (AID 1671449; in the data active means inhibition above about 80%;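 further: cells exposed for 96 hours; 0% = vehicle DMSO and 100% = killing by high DMSO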); conditions: LFS_MB_P medulloblastoma cells
[4] = growth inhibition, single agent and combos, cell-based, chromothripsis tumors, cisplatin or BGB combos (AID 1671450; in the data active means inhibition above about 80%;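 further: cells exposed to compound for four days; 0% = vehicle DMSO and 100% = cell killing by high DMSO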); conditions: HDN33 neuroblastoma cells, stronger effect = higher value
[5] = growth inhibition, single agents and combos, ICB984, cell-based, cisplatin or BGB combos, synergistic combos for chromothripsis tumors (AID 1671451; call rule not given here;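 further: cells exposed for 96 hours before readout; 0% = vehicle DMSO and 100% = killing by high DMSO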); conditions: ICB984 medulloblastoma cells, drug combinations, stronger effect = higher value
[6] = growth inhibition, single agents and combos, LFS_MB_1R, cell-based, cisplatin or BGB combos, synergistic combos for chromothripsis tumors (AID 1671452; in the data active means inhibition above about 80%;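 further: cells exposed for 96 hours before readout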); conditions: LFS_MB_1R medulloblastoma cells, stronger effect = higher value
[7] = growth inhibition, single agents and combos, HTB85, cell-based, BGB or cisplatin IC20 combos, synergistic combos for chromothripsis tumors (AID 1671453; in the data active means inhibition above about 80%;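 further: cells exposed for 96 hours before readout; 0% = vehicle DMSO and 100% = high DMSO killing control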); conditions: HTB85 osteosarcoma cells, drug combinations, stronger effect = higher value
[8] = growth inhibition, single agents and combos, CRL2098, cell-based, BGB or cisplatin IC20 combos, synergistic combos for chromothripsis tumors (AID 1671454; in the data active means inhibition above about 80%;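 further: cells exposed for 96 h before readout; 0% = vehicle DMSO and 100% = killing by high DMSO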); conditions: CRL2098 osteosarcoma cells, drug combinations, stronger effect = higher value
[9] = growth inhibition, single agents and combos, HD-MB03, cell-based, BGB or cisplatin IC20 combos, synergistic combos for chromothripsis tumors (AID 1671455; in the data active means inhibition above about 83%;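 further: 0% = vehicle DMSO and 100% = high DMSO as cytotoxic control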); conditions: HD-MB03 medulloblastoma cells, stronger effect = higher value
[10] = growth inhibition, single agents and combos, UWB1.289, cell-based, BGB or cisplatin combos, synergistic combos for chromothripsis tumors (AID 1671456; in the data active means inhibition above about 80%;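 further: cells exposed to compound for four days; 0% = vehicle DMSO and 100% = killing by high DMSO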); conditions: UWB1.289 ovarian carcinoma cells, stronger effect = higher value
[11] = growth inhibition, single agents and combos, LFS_MB_2R, cell-based, cisplatin combos, synergistic combos for chromothripsis tumors (AID 1671457; in the data active means inhibition above about 80%;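 further: cells exposed to compound for four days before readout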); conditions: LFS_MB_2R medulloblastoma cells, stronger effect = higher value
[12] = growth inhibition, MDA-MB-436, cell-based, BGB or cisplatin combos, synergistic combos for chromothripsis tumors (AID 1671458; call rule not given here;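 further: cells exposed for 96 hours; 0% = vehicle DMSO and 100% = killing by high DMSO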); conditions: MDA-MB-436 breast carcinoma growth inhibition, drug combinations, stronger effect = higher value
[13] = UWB1.289_BRCA1 ovarian cancer growth, cell-based, BGB or cisplatin combinations (AID 1671459; in the data active means inhibition above about 80%); conditions: UWB1.289 BRCA1 ovarian carcinoma, drug combinations, stronger effect = higher value
[14] = drug combination toxicity in non-malignant astrocytes – cell-based, BGB or cisplatin IC20 combos, cytotoxicity control for chromothriptic childhood tumor combination screen (AID 1671460; in the data active means inhibition above about 80%;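 further: cells exposed to compounds for 96 hours before viability readout; 0% = vehicle and 100% = killing control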); conditions: Human astrocytes, viability inhibition, drug combinations, at 0.5 µM, stronger effect = higher value
[15] = BT084 cell growth, single and combined drugs, ICGC_MB145, cisplatin and BGB IC40 combos (AID 1671461; in the data active means inhibition above about 80%;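 further: cells exposed to drugs for 96 hours; 0% = vehicle DMSO and 100% = high DMSO full killing control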); conditions: BT084 medulloblastoma cells, drug combinations, stronger effect = higher value
[16] = RCMB18 cell growth, single agent and combined, cisplatin and BGB IC40 combos (AID 1671462; in the data active means inhibition above about 80%;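 further: cells exposed to compound for four days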); conditions: RCMB18 medulloblastoma cells, stronger effect = higher value
[17] = CRL1545 cell growth, single agent and combined, cisplatin and BGB IC20 combos (AID 1671464; in the data active means inhibition above about 80%;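 further: cells exposed to compound for 96 hours before readout; 0% = vehicle DMSO and 100% = high DMSO killing control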); conditions: CRL1545 osteosarcoma cells, stronger effect = higher value
[18] = measured here: combination with BGB IC40, at 0.05 µM
[19] = measured here: with BGB IC20 combination, at 0.5 µM
[20] = measured here: with cisplatin IC20 combination, at 0.5 µM
[21] = measured here: combination with cisplatin, at 0.5 µM
[22] = measured here: combination with cisplatin, at 5 µM

COc1cc(-c2ccc(=O)[nH]n2)ccc1OC(F)F
z-score [1]: 0.03 (inactive) and -0.045 (inactive) and 0.53 (inactive)

NS(=O)(=O)c1cc2c(cc1Cl)NC(C1CC3C=CC1C3)NS2(=O)=O (configuration not stated)
luciferase signal [2]: 84 AU (inactive)
z-score [1]: 0.71 (inactive) and 0.55 (inactive)

OC[C@H]1O[C@@H](Oc2ccc(O)cc2)[C@H](O)[C@@H](O)[C@@H]1O
luciferase signal [2]: 48 AU (inactive)

CC(C(=O)O)c1ccc(C(=O)c2cccs2)cc1 (configuration not stated)
luciferase signal [2]: 92 AU (inactive)

COc1cc2c(cc1OC)-c1cc(=Nc3c(C)cc(C)cc3C)n(C)c(=O)n1CC2
z-score [1]: -0.95 (inactive) and -0.575 (inactive) and 0.465 (inactive)

COc1cc([C@H]2Oc3cc([C@H]4Oc5cc(O)cc(O)c5C(=O)[C@@H]4O)ccc3O[C@@H]2CO)ccc1O
luciferase signal [2]: 64 AU (inactive)

CCCCCCCC/C=C\CCCCCCCC(=O)NCc1ccc(O)c(OC)c1
z-score [1]: -1.29 (inactive) and -1.24 (inactive)

NC(=O)c1ncn([C@@H]2O[C@H](CO)[C@@H](O)[C@H]2O)c1O
z-score [1]: 0.59 (inactive)

COc1ccc2cc3[n+](cc2c1OC)CCc1cc2c(cc1-3)OCO2
luciferase signal [2]: 64 AU (inactive)

Nc1c2c(nc3ccccc13)CCCC2O (configuration not stated)
luciferase signal [2]: 36 AU (inactive)
z-score [1]: 0.445 (inactive) and 0.48 (inactive)

CN1C(C)(C)CCCC1(C)C
luciferase signal [2]: 68 AU (inactive)

O=c1cc(CO)occ1O
z-score [1]: 1.06 (inactive)

O=c1c(-c2ccc(O)cc2)coc2cc(O)cc(O)c12
luciferase signal [2]: 276 AU (active)
z-score [1]: 1.99 (active) and 1.98 (inactive)
inhibition ([3]; at 0.5 µM, stronger effect = higher value): -9.97% (inactive) and -4.89% (inactive)
inhibition ([3]; measured here: combination with BGB IC20, at 0.005 µM): -17.8% and -1.45%
inhibition ([3]; measured here: combination with BGB IC40, at 0.005 µM): -18% and -3.22%
inhibition [3, 18]: -25.1% and -11.9%
inhibition ([3]; measured here: combination with cisplatin, at 0.5 µM, stronger effect = higher value): -5.93% and -18.3%
inhibition ([3]; measured here: combination with cisplatin, at 5 µM, stronger effect = higher value): 8.08% and 3.66%
inhibition ([4]; BGB combo, at 5 µM): -47.6% and 34.9%
inhibition ([4]; at 0.5 µM): -42.8% (inactive) and -12.6% (inactive)
inhibition ([4]; cisplatin combo, at 5 µM): -40% and 3.53%
inhibition [4, 19]: -43.9% and -15.8%
inhibition [4, 20]: -42.3% and -4.37%
inhibition ([4]; single agent, at 5 µM): -15.6% and 2.01%
inhibition ([5]; BGB IC20 combo, at 0.005 µM): 8.8% and -0.198%
inhibition ([5]; BGB IC40 combo, at 0.005 µM): -22.1% and -29.4%
inhibition ([5]; BGB IC40 combo, at 0.05 µM): -7.4% and -6.46%
inhibition ([5]; at 0.5 µM): -34.3% (inactive) and -16.8% (inactive)
inhibition ([5]; cisplatin combo, at 0.05 µM): -11.3% and -9.44%
inhibition ([5]; cisplatin combo, at 0.5 µM): -39.9% and -21.8%
inhibition ([5]; cisplatin combo, at 5 µM): -72.1% and -7.73%
inhibition ([5]; measured here: 5 uM single agent, at 5 µM): -9.66% and -12.4%
inhibition ([6]; at 0.5 µM): -22.6% (inactive) and -10.7% (inactive)
inhibition [6, 18]: -45.5% and -14.8%
inhibition [6, 21]: -45.5% and -6.51%
inhibition [6, 22]: -62.6% and -7.84%
inhibition ([7]; at 0.5 µM): -23.1% (inactive) and -8.31% (inactive)
inhibition ([7]; measured here: with BGB IC20, at 0.5 µM): -24.9% and -17.6%
inhibition ([7]; measured here: with BGB IC20, at 5 µM): -18.6% and -5.83%
inhibition ([7]; measured here: with cisplatin IC20, at 0.5 µM): -32.2% and -12.6%
inhibition ([7]; measured here: with cisplatin IC20, at 5 µM): -33.6% and -5.76%
inhibition ([7]; single agent, at 5 µM): -0.415% and -6.72%
inhibition ([8]; at 0.5 µM): -89.3% (inactive) and -22.4% (inactive)
inhibition ([8]; measured here: combination with BGB at IC20, at 0.5 µM): -68.7% and -13.6%
inhibition ([8]; measured here: combination with cisplatin at IC20, at 0.5 µM): -148% and -31.4%
inhibition ([9]; at 0.5 µM): -19.5% (inactive) and -5.86% (inactive)
inhibition ([9]; measured here: combo with BGB at IC20, at 0.5 µM): -19.9% and -0.815%
inhibition ([9]; measured here: combo with cisplatin at IC20, at 0.5 µM): -26.5% and -4.16%
inhibition ([10]; at 0.5 µM): -11.2% (inactive) and 6.51% (inactive)
inhibition ([10]; measured here: inhibition with BGB combination, at 0.05 µM): -19.6% and -14.9%
inhibition ([10]; measured here: inhibition with cisplatin combination, at 0.05 µM): -41.2% and -9.05%
inhibition ([11]; at 0.5 µM): -21.6% (inactive) and -9.3% (inactive)
inhibition [11, 21]: -19.9% and -5.5%
inhibition [11, 22]: 2.54% and -37.8%
inhibition ([12]; at 0.5 µM): -10.3% (inactive) and -13.9% (inactive)
inhibition ([12]; measured here: BGB combination, at 0.5 µM): -9.11% and -11.4%
inhibition ([12]; measured here: BGB combination, at 5 µM): -2.8% and 13.3%
inhibition ([12]; measured here: cisplatin combination, at 0.5 µM): -11% and -29.3%
inhibition ([12]; measured here: cisplatin combination, at 5 µM): -8.45% and 5.18%
inhibition ([13]; BGB combination, concentration series, at 5 µM): 16.4% and 33.4%
inhibition ([13]; at 0.5 µM): -10.6% (inactive) and 4.64% (inactive)
inhibition ([13]; cisplatin combination, concentration series, at 5 µM): 5.85% and 47.6%
inhibition [14]: -1.4% (inactive) and 12.1% (inactive)
inhibition ([14]; measured here: combo with BGB IC20): 14% and 8.3%
inhibition ([14]; measured here: combo with cisplatin IC20): -16.8% and 13.7%
inhibition ([15]; at 0.5 µM): -13.6% (inactive) and -23.4% (inactive)
inhibition ([15]; cisplatin combination, at 0.5 µM): -26.2% and 3.79%
inhibition ([15]; cisplatin combination, at 5 µM): 1.19% and 21.5%
inhibition ([15]; measured here: BGB IC40 combination 0.05 uM, at 0.05 µM): -40.6% and -5.57%
inhibition ([15]; single agent, at 5 µM): -5.08% and 6.68%
inhibition ([16]; at 0.5 µM): 0.59% (inactive) and -8.25% (inactive)
inhibition ([16]; cisplatin combo, at 5 µM): -43.5% and 11.5%
inhibition ([16]; measured here: BGB IC40 combination, at 0.05 µM): -4.72% and -2.4%
inhibition [16, 21]: 13.5% and -9.76%
inhibition ([16]; single agent, at 5 µM): -12.8% and -12.2%
inhibition ([17]; at 0.5 µM): -44.2% (inactive) and 5.21% (inactive)
inhibition [17, 19]: -31% and 18.3%
inhibition [17, 20]: -53.3% and -3.63%
inhibition ([17]; single agent, at 0.05 µM): -62.4% and -21.3%
inhibition ([17]; single agent, at 5 µM): -46.3% and 9.19%

O=C(O)[C@@H](O)[C@H](O)[C@H](O)[C@@H](O)C(=O)O
luciferase signal [2]: 52 AU (inactive)

COc1cc(/C=C/C(=O)CC(=O)/C=C/c2ccc(O)c(OC)c2)ccc1O
luciferase signal [2]: 44 AU (inactive)

O=c1[nH]cnc2nc[nH]c12
luciferase signal [2]: 60 AU (inactive)

CCCCNc1c(C(=O)OCC)c(C)nc2c1cnn2CC
z-score [1]: 0.17 (inactive) and 0.34 (inactive)

Oc1cc(O)c2c(c1)O[C@H](c1ccc(O)c(O)c1)[C@H](O)C2
luciferase signal [2]: 20 AU (inactive)

CNC1(C)C2CCC(C2)C1(C)C (configuration not stated)
luciferase signal [2]: 108 AU (inactive)
z-score [1]: 0.26 (inactive) and 0.15 (inactive)

Cc1cc2c(C(C)C)c(O)c(O)c(C=O)c2c(O)c1-c1c(C)cc2c(C(C)C)c(O)c(O)c(C=O)c2c1O
luciferase signal [2]: 28 AU (inactive)
z-score [1]: -1.29 (inactive) and -0.705 (inactive)

CC(=O)Nc1ccc(OCC(O)CNC(C)C)cc1 (configuration not stated)
luciferase signal [2]: 24 AU (inactive)
z-score [1]: 0.68 (inactive)

NC1CCN(c2cccc(Cl)n2)CC1
z-score [1]: 0.81 (inactive) and 0.31 (inactive)

COC(=O)Nc1nc2ccc(C(=O)c3cccs3)cc2[nH]1
z-score [1]: -0.685 (inactive) and -1.18 (inactive) and -0.46 (inactive)
